S1P2 agonist: S1P2 receptor agonists, primary screen, cell-based; Sphingosine 1-phosphate receptor 2 (Homo sapiens), O95136; S1P2-expressing cell line, agonist reporter read-out; activation, % at 4.5 µM; actives 0.46% (n = 97,000); in the data active = activation above about 16%
Target sequence (O95136 whole entry, looked up): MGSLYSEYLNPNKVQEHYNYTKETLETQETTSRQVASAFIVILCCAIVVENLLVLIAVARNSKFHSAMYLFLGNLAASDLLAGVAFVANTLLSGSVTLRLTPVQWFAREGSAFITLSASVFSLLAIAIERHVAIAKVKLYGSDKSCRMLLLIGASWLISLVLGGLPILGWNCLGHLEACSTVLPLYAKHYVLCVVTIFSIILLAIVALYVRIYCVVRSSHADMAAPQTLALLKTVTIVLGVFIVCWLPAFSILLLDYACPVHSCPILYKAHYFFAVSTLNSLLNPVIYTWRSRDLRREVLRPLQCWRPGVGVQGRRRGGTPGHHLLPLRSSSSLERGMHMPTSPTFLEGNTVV
GALR2 agonist: GALR2 receptor agonists, primary screen, cell-based; Galanin receptor type 2 (Homo sapiens), O43603; GALR2-expressing cells, agonist activation read-out; activation, % (concentration not given with the values); actives 0.48% (n = 140,000); AID 803, 2007; in the data active = activation above about 5%, passing the limit was not always enough
MT1-MMP txn act: MT1-MMP promoter reporter activation – cell-based, luciferase luminescence, primary screen; actives 0.16% (n = 86,000); HT1080 MT1-MMP promoter luciferase reporter, overnight; active compounds read high; activation factor at 10 µM;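 active = activation factor of at least 2 for MT1-MMP transcription at 10 µM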
GALR2 blocker: GALR2 antagonists in receptor-expressing cells, primary screen | Galanin receptor type 2 (Homo sapiens), O43603 | antagonist mode | inhibition, % at 4 µM | actives 0.39% (n = 140,000);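 also: cells stimulated with galanin 1-16 at roughly its EC80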
Smad3 FoxH1 inh: Smad3/FoxH1 peptide binding inhibitors, primary screen, biochemical, TR-FRET; AID 630, 2007; actives 0.29% (n = 88,000); Mothers against decapentaplegic homolog 3 (Homo sapiens), P84022; inhibition, % at 25 µM; TR-FRET Smad3/Dy647-FoxH1 peptide binding, europium anti-His;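 active = compounds that reduce the energy-transfer binding signal between the protein and its labelled peptide by more than half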
S1P2 antag: human S1P2 receptor antagonists, primary screen, cell-based; cell-based S1P2 antagonist assay, inhibition at 5 uM; inhibition, % at 5 µM; actives 0.21% (n = 97,000); in the data active = inhibition above about 45%;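 also: CRE beta-lactamase reporter cells expressing human S1P2 stimulated with S1P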
GALR2 blk conf: GALR2 antagonists, retest of hits, confirmation, cell-based; shares compounds with GALR2 blocker; GALR2-expressing cells, antagonist mode, inhibition; inhibition, % at 4 µM; actives 60% (n = 480); AID 866, 2007;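 also: cells stimulated with galanin at about its EC80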
BLA inhib ctr: inhibitors of NFAT-driven beta-lactamase reporter, confirmation, counter-screen for GALR2 antagonist project, CHO NFAT-bla cells, FRET readout | actives 36% (n = 480) | inhibition, % at 4.2 µM | thapsigargin-stimulated | shares compounds with GALR2 blocker;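 active = inhibition above the mean inhibition across tested compounds plus 3 SD, cut at about 27% in these data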
A number is an active result; i = inactive; nt = no result given. Compounds with a hit are over-represented: about 1.4% of the library has one in this group of screens. Rule as the data show it, unless noted: active = inhibition above about 27%; inactive = the rest.

SMILES	S1P2 agonist	GALR2 agonist	MT1-MMP txn act	GALR2 blocker	Smad3 FoxH1 inh	S1P2 antag	GALR2 blk conf	BLA inhib ctr
CCOc1ccc(C(=O)c2cc([N+](=O)[O-])ccc2N2CCOCC2)cc1	nt	i	nt	50.6	nt	nt	30.0	67.6
COC(=O)[C@H]1[C@@H]2C[C@H]3c4[nH]c5ccccc5c4CCN3C[C@H]2CC[C@@H]1OS(=O)(=O)O	nt	nt	nt	nt	i	nt	nt	nt
Cc1nc2ccc(NS(=O)(=O)c3ccc4c(c3)OCCO4)cc2s1	i	i	nt	34	nt	i	i	i
COc1ccc(OC)c(NC(=O)CSc2ncnc3c2cnn3-c2ccccc2Cl)c1	i	i	i	31	i	81	49	i
c1ccc2c(c1)-c1nc3ccccc3cc1[C@@H]2N1CCOCC1	nt	nt	nt	nt	i	nt	nt	nt
CCC1=Nc2cc(C(=O)NCc3ccco3)ccc2Sc2ccc(C)cc21	nt	i	nt	30.8	nt	nt	i	i
Cc1csc(NC(=O)CSc2nnc(-c3cc(C)on3)o2)n1	nt	i	nt	i	nt	nt	nt	nt
COc1ccc(COc2ccsc2C(=O)Nc2ccc(Cl)cc2)cc1	i	i	nt	51.7	nt	i	i	i
FC(F)(F)c1nc(-c2ccncc2)ncc1-c1nnnn1-c1ccccc1	i	i	nt	i	nt	i	nt	nt
CC(=O)c1ccc(NC(=O)c2cc3nc4c(c(C(F)(F)F)n3n2)CCCC4)cc1	i	i	nt	30.9	nt	i	i	i
C[C@@H](N=C(N)N)C(=O)O	nt	nt	nt	nt	i	nt	nt	nt
NC(=O)c1ccccc1NC(=O)Nc1cccc(Cl)c1Cl	nt	i	nt	52.7	nt	nt	69.0	32.6
Cc1nc2ccccc2nc1-c1ccc(N=[N+]([O-])c2ccc(-c3nc4ccccc4nc3C)cc2)cc1	nt	nt	nt	nt	i	nt	nt	nt
Cc1noc(NC(=O)Nc2ccccc2F)c1C#N	nt	nt	nt	nt	i	nt	nt	nt
CCN(CC)c1ccc(/C=N/Nc2nc3ccccc3[nH]2)cc1	nt	i	nt	41.7	nt	nt	35.1	i
Cc1ccccc1Cn1nc(C)c(NC(=O)c2cc3nc(-c4ccco4)cc(C(F)(F)F)n3n2)c1C	i	i	i	i	i	i	nt	nt
COc1ccc2[nH]c3c(NCc4ccco4)ncnc3c2c1	i	i	2.1	28.1	i	i	i	i
Cn1c(NC(=O)c2ccc(F)c(F)c2)cc(=O)n(C)c1=O	nt	i	i	27.6	i	nt	i	i
C[C@H]1CN(CCO)CCN1c1ccccc1	nt	nt	nt	nt	i	nt	nt	nt
CC(C)CNC(=O)COC(=O)c1c2c(nc3ccccc13)/C(=C/c1cccs1)CC2	nt	i	nt	31	nt	nt	38	44
CCOc1ccc(S(=O)(=O)NCc2ccncc2)cc1	i	i	i	34	i	64	53	i
c1ccc(C2=NN[C@@H]3c4ccccc4-c4ccccc4N3C2)cc1	nt	nt	nt	nt	i	nt	nt	nt
C/C(N[O-])=C(\C)[N+]([O-])=[Co].C/C(N[O-])=C(\C)[N+]([O-])=[Co].CC(=N\[O-])/C(C)=N/[O-].CC(=N\[O-])/C(C)=N/[O-].[CH3-].[CH3-]	nt	nt	nt	nt	i	nt	nt	nt
CCn1c(SCC(=O)c2ccc(OC)cc2)nnc1C1CC1	i	i	i	i	i	i	nt	nt
C=CCn1cc(/C=N/Nc2nc3ccccc3[nH]2)c2ccccc21	nt	i	nt	28.1	nt	nt	29.0	i
SMILES	S1P2 agonist	GALR2 agonist	MT1-MMP txn act	GALR2 blocker	Smad3 FoxH1 inh	S1P2 antag	GALR2 blk conf	BLA inhib ctr
CCOC(=O)C1=C(C)N(CCCC(=O)NCCn2c(-c3ccccc3)cc(C(=O)OC)c2C)C(=O)NC1c1ccc([N+](=O)[O-])cc1 (centres undefined)	nt	nt	i	nt	nt	nt	nt	nt
CC(/C=N/NC(=O)c1cc(-c2cccs2)[nH]n1)=C\c1ccccc1	nt	i	nt	i	nt	nt	nt	nt
COc1ccc2c(c1)[nH]c1c(N3CCN(Cc4ccc5c(c4)OCO5)CC3)ncnc12	i	i	i	37.5	nt	86.7	43.8	i
C=CCSC(=C(C#N)C#N)c1cc2c([nH]1)CCCC2	i	i	nt	30.6	i	i	27.0	i
COc1ccc(/C=C(\C#N)C(N)=O)c(OC)c1	nt	nt	nt	nt	i	nt	nt	nt
O=C(O)c1ccc(C(=O)O)c(C(=O)O)c1.[NH-][C@@H]1CCCC[C@H]1[NH-].[Pt]	nt	nt	nt	nt	i	nt	nt	nt
C(=N\Nc1nc2ccccc2[nH]1)/c1cccs1	i	i	nt	28.8	nt	i	i	i
COc1ccc(OC)c(NC(=O)Cc2nn(C)c(=O)c3ccccc23)c1	i	i	i	i	i	i	nt	nt
NC(N)=N/N=C/c1ccc(C2CCNCC2)cc1	nt	nt	nt	nt	i	nt	nt	nt

Screens from PubChem BioAssay.
